Inconclusive results are not listed. Activity calls are given as the source filed them. The call rests on the fitted dose curve; in most records, active means well fitted inhibition curve with a large enough effect; inconclusive means small, poorly fitted or top-dose-only effect; inactive means flat fitted curve, though single readings scatter.
What follows are molecules tested against Tyrosyl-DNA phosphodiesterase 1 (Homo sapiens) (UniProt Q9NUW8) (assay: Confirmation Assay for Inhibitors of Tyrosyl-DNA Phosphodiesterase (TDP1) (AID 489007; further: nearly all actives have a fitted effect of over 40% in size)). Details: recombinant human TDP1 enzymatic activity, dose-response.
Sequence of Tyrosyl-DNA phosphodiesterase 1 (Homo sapiens) (Q9NUW8 whole entry, looked up): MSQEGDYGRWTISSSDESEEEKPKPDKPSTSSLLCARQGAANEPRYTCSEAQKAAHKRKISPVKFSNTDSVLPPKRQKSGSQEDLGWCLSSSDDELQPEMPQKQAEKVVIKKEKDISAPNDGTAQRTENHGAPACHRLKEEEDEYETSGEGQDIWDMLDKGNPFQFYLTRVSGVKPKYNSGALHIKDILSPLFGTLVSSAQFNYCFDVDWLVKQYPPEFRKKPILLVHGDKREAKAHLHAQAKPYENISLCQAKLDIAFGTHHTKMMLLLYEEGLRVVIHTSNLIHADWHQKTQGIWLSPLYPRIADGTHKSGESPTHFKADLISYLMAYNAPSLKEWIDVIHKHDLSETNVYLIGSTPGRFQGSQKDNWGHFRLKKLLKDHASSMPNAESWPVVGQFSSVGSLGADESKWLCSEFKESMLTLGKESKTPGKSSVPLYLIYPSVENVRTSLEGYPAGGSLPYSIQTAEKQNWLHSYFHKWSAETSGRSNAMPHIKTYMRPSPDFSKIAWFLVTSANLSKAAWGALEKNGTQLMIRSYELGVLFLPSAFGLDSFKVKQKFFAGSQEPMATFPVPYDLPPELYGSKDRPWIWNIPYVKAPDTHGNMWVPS
Summary of the method: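 Loss of AlphaScreen signal reports Tdp1 cleavage of a dual-labelled DNA substrate. Conditions: 1 nM E. coli-derived enzyme, 15 nM substrate, 15 min compound preincubation, 5 min reaction, 10 min bead incubation, all at room temperature.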
Potency means the concentration at half of the fitted maximal effect.

Potency, active:
CCn1c(SCc2nc3sc(C(=O)O)c(C)c3c(=O)[nH]2)nc2ccccc21 3.16 µM, O=C(CSc1nccc(=O)[nH]1)NCc1ccco1 31.6 µM, Cc1cccc(N2CCN(S(=O)(=O)c3ccc4[nH]c(=O)c(=O)[nH]c4c3)CC2C)c1 (centres undefined) 39.8 µM, Cc1ccc(S(=O)(=O)N2CC=C(C(=O)NCc3ccc(F)cc3)CC2)cc1 28.2 µM, COc1ccc(-n2cccc2/C=C2\C(=N)N3N=C(c4ccco4)SC3=NC2=O)cc1 14.1 µM, N#C/C(=C\c1ccc(OCc2ccc(F)cc2)cc1)C(=O)Nc1cccc(C(=O)O)c1 14.1 µM, COC(=O)c1cc(NC(=O)c2ccc3c(c2)NC(=O)c2ccccc2S3)cc(C(=O)OC)c1 25.1 µM, O=C(CCc1n[nH]c(=O)[nH]c1=O)N/N=C/c1ccco1 31.6 µM, Cc1cc(C=O)c(C)n1-c1ccc(Cl)c(C(=O)O)c1 1.12 µM, Cc1ccc(NC(=O)CN2C(=O)S/C(=C\c3cccn3-c3cccc(C(=O)O)c3)C2=O)c(C)c1 15.8 µM, OC[C@@H]1[C@@H](c2ccc(Cl)cc2)C(c2cccc(Cl)c2)=NN1c1ccccc1 50.1 µM, O=C(O)c1ccc(CSc2n[nH]c(-c3ccco3)n2)cc1 39.8 µM, O=C(O)c1cccc(-n2cccc2/C=C2/NC(=O)N(Cc3ccccc3F)C2=O)c1 8.91 µM, CCCCCc1nnc(NC(=O)Cc2cccs2)s1 25.1 µM, O=C(CSc1nnc(SCc2ccccc2)s1)N/N=C/c1c[nH]c2ccccc12 4.47 µM, CCc1nnc(NC(=O)c2sc3nc4c(cc3c2N)CCCCCC4)s1 112 µM, O=C(O)CNC(=O)CC1S/C(=N/N=C2/NC(=O)CS2)NC1=O (centres undefined) 89.1 µM, Nc1ccc(N)c(C(=O)O)c1 0.199 µM, NC(=O)c1oc2ccccc2c1NC(=O)c1nc2ccccc2s1 15.8 µM, O=C(Nc1cc2c(oc1=O)CCCC2=O)c1ccc(Cl)cc1 31.6 µM, Cc1ccc(NC(=O)CN2C(=O)S/C(=C\c3ccc(-c4cccc(C(=O)O)c4C)o3)C2=O)cc1 11.2 µM, Cc1nc(SCC(=O)O)c(C#N)c2c1CCCC2 8.91 µM, Cc1ccc(C(=O)O)cc1-c1ccc(/C=C2/NC(=O)N(c3ccccc3)C2=O)o1 7.08 µM, O=C(O)c1cccc(-n2cccc2/C=C2/NC(=O)N(c3ccc(Cl)cc3)C2=O)c1 1.62 µM
